Laboratory results from PubChem BioAssay AID686978 (National Center for Advancing Translational Sciences (NCATS), 2013).
Hit rate of the full screen: of about 420,000 compounds, about 64,000 (15%) were called active. Roughly 27% stayed inconclusive and do not appear here. A selection follows. Unmarked numbers belong to inactive results. Calls follow the shape of the dose curve; as a rule, active = well fitted inhibition curve with a large enough effect; inconclusive = small, poorly fitted or top-dose-only effect; inactive = flat fitted curve, though single readings scatter.

test: qHTS for Inhibitors of human tyrosyl-DNA phosphodiesterase 1 (TDP1): qHTS in cells in absence of CPT; conditions: DT40 Tdp1-/- hTDP1 cells, no CPT, ATP luminescence, 48 h; activity change, negative = growth inhibition: at 46.2 µM (top of the series); also: nearly all actives have a fitted effect of over 55% in size
In short: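 No-CPT arm: Tdp1-/-;hTDP1 DT40 cells (400/well) plus compounds, incubated ≥48 hr at 37 °C. Readout CellTiter-Glo luminescence.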
% is scaled to controls: 0 for no effect and ±100 for the full control effect; potency is read from the fitted curve at half-maximal effect.

Structure (SMILES) | Potency | activity change, negative = growth inhibition
Cc1cc2c(cc1C)N(Cc1ccccc1)C1=NCCCN12 | 13 µM (active) | 
CC(Cc1cccs1)NC(=O)c1cccc(Cl)c1 (stereo not drawn) |  | -29.3%
COc1cc(CCC(=O)Nc2ccncc2Cl)cc(OC)c1OC |  | -14.5%
CSCCC(NC(=O)c1ccc(Cl)cc1Cl)C(=O)NNC(=O)c1csc(N2CCOCC2)n1 (stereo not drawn) |  | 15.3%
OC[C@@H]1CN(Cc2ccc3c(c2)OCO3)C[C@H](n2cnc3c(NCc4ccco4)ncnc32)O1 |  | -9.44%
Cc1nn(C)c(C)c1S(=O)(=O)N1CCc2ccccc21 |  | -29.2%
O=C1OCC2=C1C(c1ccccc1)CC(=O)N2c1cccc(F)c1 (stereo not drawn) |  | -21.1%
NNC(=O)COc1ccc(C2SCCS2)cc1 |  | 1.8%
O=C(NCCN1CCOCC1)c1c(F)c(F)c(F)c(F)c1F |  | 16.8%
Cc1ccc(SCCC(=O)Nc2cc(C)on2)cc1 |  | 1.17%
O=C(Nc1cccc([N+](=O)[O-])c1)Nc1ccc(Cl)cn1 |  | -3.01%
COCCCNC(=S)NC(=O)c1ccc([N+](=O)[O-])cc1 |  | -23.1%
O=c1cc(O)nc(SCc2ccccc2Cl)[nH]1 |  | 0.667%
COc1ccc(N2CCN(CCNC(=O)c3nnc(Cc4c(F)cccc4Cl)o3)CC2)cc1 |  | -19.9%
COc1ccc(CNC(=O)c2ccc(NS(=O)(=O)c3ccc4[nH]c(=O)[nH]c4c3)cc2)cc1OC | inactive | 
COc1ccc(CCNC(=O)c2ccc3c(c2)nc(C)n3-c2ccc(Br)cc2)cc1OC | 20.6 µM (active) | 
CC1(C)S[C@@H]2[C@H](N=CN3CCCCCC3)C(=O)N2[C@H]1C(=O)O |  | -23.2%
CN(C)C1=NC[C@H](Cc2ccccc2)N1CCc1ccc(F)cc1 |  | -29.6%
CCc1ccccc1NC(=O)c1cnn(-c2ccc(F)cc2)c1C1CCNCC1 |  | -18.4%
CCc1ccc(NC(=O)CCNS(=O)(=O)c2cccs2)cc1 |  | -2.67%
CCOC(=O)C(Cc1ccccc1)NC(=O)CCC(=O)c1ccc(OC)cc1 (stereo not drawn) |  | -4.08%
CCn1nccc1C(=O)Nc1ccc(S(=O)(=O)NC23CC4CC(CC(C4)C2)C3)cc1 | 16.4 µM (active) | 
Cc1cc(=O)oc(C)c1C(=O)NCCN(C)Cc1ccccc1 |  | 0.281%
O=C(Oc1cccc(NC2=NS(=O)(=O)c3ccccc32)c1)c1ccncc1 |  | -0.45%
O=C(NCc1cccs1)C1CCN(S(=O)(=O)c2ccc(Cl)cc2)CC1 |  | -22.1%
CC1(Cc2ccccc2C#N)C(=O)Nc2ccc(-c3ccc4[nH]ccc4c3)cc21 (stereo not drawn) | 4.11 µM (active) | 

Structure (SMILES) | Potency | activity change, negative = growth inhibition
O=S(N1CCCCCC1)C12CC3CC(CC(C3)C1)C2 (stereo not drawn) |  | -28.1%
O=C1NC(c2cccc(Cl)c2)Nc2ccccc21 (stereo not drawn) | 16.4 µM (active) | 
COc1cc(NS(=O)(=O)c2ccc(NC(=O)CN3C(=O)c4ccccc4C3=O)cc2)ncn1 |  | 0.218%
C=C1CCN([C@H](C(=O)NCc2cc(OC)c(OC)c(OC)c2)C(C)C)S(=O)(=O)c2ccccc21 |  | -3.89%
COc1ccc(C(=O)OC(C)C(=O)NC2CCCC2)cc1S(=O)(=O)N1CCOCC1 (stereo not drawn) |  | 13.3%
O=C(O)Cc1ccc(NC(=O)Nc2cccc3ccccc23)cc1 |  | 7.53%
COc1ccc(-c2nc3c(c(SCC(=O)Nc4ccc(C(=O)O)cc4)n2)Cc2ccccc2O3)cc1 |  | -7.92%
Nc1ccc(OCC(O)C[n+]2ccc(CCS(=O)(=O)[O-])cc2)cc1 (stereo not drawn) |  | -3.67%
CCOc1ccc(-c2n[nH]c(=S)n2/N=C/c2cc3c(cc2[N+](=O)[O-])OCO3)cc1 |  | -20.6%
C=C(C)CSc1nnc(-c2ccc(C)cc2)n1N |  | -3.9%
CC(C)(C)c1ccc(NC(=O)COC(=O)CCc2nc3ccccc3c(=O)[nH]2)cc1 |  | -21.3%
O=C(NCC1CCCO1)c1cc2c([nH]c3ccccc32)c(-c2ccc(F)cc2)n1 (stereo not drawn) | 1.84 µM (active) | 
CCC(=O)c1ccc(OC(=O)/C=C/c2cc(OC)c(OC)c(OC)c2)cc1 |  | 1.7%
O=C(COC(=O)CCOc1ccccc1)Nc1cc(S(=O)(=O)N2CCCCC2)ccc1Cl |  | -8.88%
Cc1cccc(N2CCN(S(=O)(=O)c3ccc4[nH]c5c(c4c3)CCCCC5)CC2)c1C | 4.61 µM (active) | 
Cc1ccc(/C=N/NC(=O)c2sccc2OCc2ccc(F)cc2)cc1 | 18.4 µM (active) | 
Cc1cc(C(=O)COc2ccccc2Cl)c(C)n1C1CC1 | 6.51 µM (active) | 
O=C(CCn1nnnc1CN1CCOCC1)N1CCC(c2ccccc2Cl)C1 (stereo not drawn) |  | -9.44%
COc1ccc(-c2nc3cnccn3c2NC(C)(C)CC(C)(C)C)cc1O | 18.4 µM (active) | 
O=C(COc1coc(CN2CCN(c3ccccc3)CC2)cc1=O)N1CCc2ccccc21 |  | -17.8%
O=C(Cc1ccc(Cl)c(Cl)c1)Nc1ccc(SC(F)F)cc1 |  | -118%
O=C(CC1Sc2ccccc2NC1=O)NNc1ccc(Cl)c(Cl)c1 (stereo not drawn) | 11.6 µM (active) | 
CC(=O)c1ccccc1OCc1ccc(C(=O)c2ccccc2)cc1 | 16.4 µM (active) | 
Cc1ccc(CN2CC(C(=O)NNC(=O)Cn3ccc(C(F)(F)F)n3)CC2=O)cc1 (stereo not drawn) |  | 8.84%
Oc1ccc(-c2nnc(Nc3ccccc3)c3ccccc23)cc1 |  | 13.6%
Cc1ccc(S(=O)(=O)CC(=O)Nc2c(C)n(C)n(-c3ccccc3)c2=O)cc1 |  | 20.7%

Structure (SMILES) | Potency | activity change, negative = growth inhibition
O=C(O)C1CCCN1S(=O)(=O)c1ccc(Br)cc1 (stereo not drawn) |  | 2.25%
Nc1nnc2c(C(F)(F)F)nc3ccccc3n12 |  | -21.9%
COC(=O)c1cccc(C(=O)N2CCCC(Nc3ccc4c(c3)OCCO4)C2)c1 (stereo not drawn) |  | 11.9%
Cc1cc(F)ccc1N1CCC(N2CCN(C)C(CCO)C2)CC1 (stereo not drawn) |  | -12.5%
COC(=O)c1ccc(CNC(=O)Cn2cc(C)c(=O)[nH]c2=O)cc1 |  | -0.822%
COc1cc2c(cc1CNC[C@H]1O[C@@H](n3cnc(C(N)=O)n3)[C@H](O)[C@@H]1O)OCO2 |  | -13.2%
O=S(=O)(Cc1cc(Cl)nc(-c2cccnc2)n1)c1ccccc1 |  | -24.3%
COc1ccc(NC(=O)CSc2nc(NS(=O)(=O)c3ccc(C)cc3)cc(=O)[nH]2)cc1 |  | -23.2%
NC(=NC(=O)c1ccccc1)N1CCOCC1 |  | -7.81%
Cc1cn(COC/C=C/c2ccccc2)c(=O)[nH]c1=O |  | -2.88%
O=C(Nc1cccc(Cl)c1)Nc1nnc(-c2ccccc2)o1 | 16.4 µM (active) | 
O=S(=O)(NCc1cccnc1)c1ccc(Cl)nc1 |  | -17.2%
O=C(C[C@H]1C/C=C\C[C@@H](NC(=O)OCC2c3ccccc3-c3ccccc32)C(=O)O[C@@H](c2ccccc2)CNC1=O)N[C@H](CO)Cc1ccccc1 | 18.4 µM (active) | 
Nc1ncnc2c1ncn2[C@@H]1O[C@H](CNS(=O)(=O)c2ccc(-c3ccno3)s2)[C@@H](O)[C@H]1O |  | -10.2%
CSCCC(NC(=O)COc1ccccc1)C(=O)OCCOc1ccc(Br)cc1 (stereo not drawn) |  | -13.5%
COc1ccc(C)cc1NC(=O)CN(C)S(=O)(=O)c1ccc2c(c1)n(C)c(=O)c(=O)n2C |  | 6.24%
CN(CCOc1ccccc1)C(=O)c1cc(COc2c(F)cccc2F)on1 |  | -24.9%
CCOC(=O)N1CCC(NC(=O)COc2cc(=O)n(C)c3ccccc23)CC1 |  | -4.89%
CCCCN(C(=O)COc1ccc(NC(C)=O)cc1)C1CCS(=O)(=O)C1 (stereo not drawn) |  | -5.15%
O=C(Nc1nncs1)c1ccccc1NS(=O)(=O)c1cccs1 |  | -5%
CCN(c1ccccc1)S(=O)(=O)c1ccc2[nH]c(=O)[nH]c2c1 |  | -5.25%
Cc1ccnc(NS(=O)(=O)c2ccc(NC(=O)c3oc4ccc(F)cc4c3C)cc2)n1 |  | 16.5%
Cc1ccc(Cl)cc1N(C)C(=O)C1CCCN(c2ncnc3onc(-c4ccc(F)cc4)c23)C1 (stereo not drawn) | 4.11 µM (active) | 
O=C1C2(c3ccccc3)CN(CCCO)CC1(c1ccccc1)CN(CCCO)C2 |  | -8.84%
O=C(c1cccc(N2CCCC2=O)c1)N1CCOCC1 |  | -0.431%
CCc1nc2ccc(C(=O)Nc3cc(-c4ccccc4)ccc3OC)cn2c1N(CC)CC(=O)N(C)C | 11.6 µM (active) | 

Structure (SMILES) | Potency | activity change, negative = growth inhibition
COc1cccc(NC(=S)NCc2ccco2)c1 |  | -17.3%
CCOc1ccc(NC(=O)CSc2nncn2C)cc1 |  | -14.2%
COc1ccc(N(Cc2ccccc2)S(=O)(=O)c2cccc(C(=O)O)c2)cc1 |  | 2.71%
Cn1cnc(S(=O)(=O)Nc2ccc3c(c2)OCCO3)c1 |  | -17.1%
O=C(c1ccccc1)N1CCN(c2cc(-c3ccccc3)nc3cc(-c4cccc(Cl)c4)nn23)CC1 | 14.6 µM (active) | 
CCOc1ccc(NC(=O)CN(C)C(=O)Cn2c(=O)cnc3ccccc32)cc1OCC |  | -27.1%
COc1ccccc1CNC(=O)CCn1c(=O)c2ccccc2n(CC(=O)Nc2cccc(Cl)c2)c1=O | 18.4 µM (active) | 
Cn1ncc2c(N3CCCCC3)nc(NCCCO)nc21 |  | -1.11%
Cc1cccc(OCC(=O)NCCNC(=O)c2cccnc2)c1 | inactive | 
Cc1cc(OC(C)C(=O)Nc2ccc(S(=O)(=O)Nc3onc(C)c3C)cc2)cc(C)c1Cl (stereo not drawn) |  | 5.09%
O=C(O)CN1C(=O)CC(Cc2ccccc2)C1=O (stereo not drawn) |  | -0.391%
CCOC(=O)c1ccc(N2C(=O)CC(N3CCN(C(=O)c4ccccc4)CC3)C2=O)cc1 (stereo not drawn) |  | 18.9%
Cc1ccc(NNC(=O)c2c(F)cccc2Cl)cc1Cl |  | -9.04%
COc1cccc(NC(=O)CSc2nnc(-c3cccnc3)o2)c1 |  | -0.853%
CC1CCCCC1NC(=O)c1cc(=O)[nH]c2ccccc12 (stereo not drawn) |  | -24.4%
COc1cccc(-c2ccc(SCC(=O)N3CCN(c4ccccc4)CC3)nn2)c1 | 16.4 µM (active) | 
O=C(NN1C(=O)C2C3C=CC(O3)C2C1=O)c1ccccc1 (stereo not drawn) |  | 6.73%
COc1ccccc1C(=O)N(C1=NC(C)CS1)c1ccc(Cl)cc1 (stereo not drawn) |  | -5.33%
CSc1ccc(CCNC(=O)C2CCN(c3nnc(-n4cccc4)s3)CC2)cc1 |  | -17%
COc1cc(NC(=O)Cn2c(=O)n(Cc3ccco3)c(=O)c3oc4ccccc4c32)cc(OC)c1 |  | -13.2%
CCC1NC(=O)c2cccnc2-n2c1nc1ccc(C)cc1c2=O (stereo not drawn) |  | 3.31%
COc1cccc(CN(C)CC(O)COC(c2ccccc2)c2ccccc2C)c1 (stereo not drawn) | 16.4 µM (active) | 
COc1ccc(CN(C)C(=O)c2cc(-c3ccc(C)cc3C)nc3ccccc23)c(OC)c1OC | 11.6 µM (active) | 
CCc1ccc(-c2nnn(Cc3nc4ccccc4s3)n2)cc1 |  | -17%
CCOC(=O)CCCCCC(=O)Nc1ccc2c(c1)CC(=O)N([C@@H](C)CO)C[C@H](C)[C@@H](CN(C)Cc1ccccc1)O2 |  | -22.9%
